Screening results from PubChem.
HP1b binding inh: blocks HP1-beta chromodomain binding to methylated histone tails | 390,000 compounds, 0.56% hits | P83916 | Potency, µM (series often up to 114 µM), for inactives: at the top dose activity change, negative = inhibition, usual class: inhibitors | AlphaScreen HP1-beta / biotin-H3K9me3 peptide binding | AID 540317; further: nearly all actives have a fitted effect of over 70% in size
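AlphaScreen: HP1-beta (50 nM) preformed 30 min with biotin-H3(1-18)K9me3 peptide (50 nM) in PBS pH 7.4, 0.01% Tween-20. Compound added for 30 min at RT, then streptavidin donor/nickel chelate acceptor beads (10 ug/mL) for 30 min.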
G9a block: G9a (human) methyltransferase inhibition | Potency, µM (top dose mostly 102 µM), inactives show top-dose activity, negative = inhibition, actives largely listed as inhibitors | Q96KQ7 | 350,000 compounds, 8.8% hits | AID 504332 | G9a H3K9 monomethylation, AlphaScreen, 2 h; further: on the % scale 0 is the no-effect control and ±100 the full control effect; nearly all actives have a fitted effect of over 75% in size
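Compounds were preincubated with 20 nM G9a for 15 min, after which biotinylated H3K9 peptide (500 nM) and SAM (20 uM) started a 2 h room-temperature reaction. Monomethylated product was quantified by antibody-based AlphaScreen chemiluminescence.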
JMJD2A Tudor: JMJD2A Tudor domain (human) inhibition; 390,000 compounds, 4.4% hits; AlphaScreen JMJD2A-Tudor / H3K4me3 peptide binding; Potency, µM (series often up to 114 µM), inactives show at the top dose activity change, negative = inhibition, actives largely listed as inhibitors; AID 504339; O75164; further: on the % scale 0 is the no-effect control and ±100 the full control effect; nearly all actives have a fitted effect of over 50% in size
BAZ2B block: inhibitors of human BAZ2B bromodomain | 360,000 compounds, 4.4% hits | AlphaScreen BAZ2B-H3K14Ac peptide displacement | Potency, µM (highest dose often 114 µM), for inactives: top-dose activity change, negative = inhibition, usual class: inhibitors | AID 504333 | Q9UIF8; further: on the % scale 0 is the no-effect control and ±100 the full control effect; nearly all actives have a fitted effect of over 60% in size
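Inhibition is scored as reduced AlphaScreen emission. The BAZ2B/b-H3(5-23)K14Ac complex (50 nM each) in PBS pH 7.4, 0.01% Tween-20 meets compound (up to 110 uM) for 30 min at RT before bead addition.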
L3MBTL1 block: inhibitors of human L3MBTL1. Q9Y468. AlphaScreen L3MBTL1–H3K9me1 peptide binding. Potency, µM (highest dose often 57.1 µM), for the others: at the highest dose activity, negative = inhibition, actives largely listed as inhibitors. 230,000 compounds, 0.66% hits. AID 485360; further: on the % scale 0 is the no-effect control and ±100 the full control effect; nearly all actives have a fitted effect of over 60% in size
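L3MBTL1 (50 nM) pre-complexed 30 min with biotinylated H3(1-15)K9me1 peptide (75 nM), then compounds added for 30 min at room temperature; AlphaScreen streptavidin donor/nickel chelate acceptor beads (10 ug/mL final) read after 30 min dark incubation.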
* = called active by the depositor; ? = inconclusive; . = no result shown; ! = repeats disagree; [ ] = another dose, or the depositor's remark. A selection: hits, their analogues and other compounds. The true share with any hit is near 11%. The call rests on the fitted dose curve; in most records, active means well fitted inhibition curve with a large enough effect; inconclusive means small, poorly fitted or top-dose-only effect; inactive means no such curve, though single readings can be large or run the other way. Potency means the concentration at half of the fitted maximal effect.

SMILES | HP1b binding inh | G9a block | JMJD2A Tudor | BAZ2B block | L3MBTL1 block
CCN(CC)c1ccc(C(=C2C=CC(=[N+](CC)CC)C=C2)c2ccc(S(=O)(=O)O)cc2S(=O)(=O)[O-])cc1 | 22µM* | . | ? | . | .
COc1ccccc1NC(=O)C1=C(C)Nc2nc(CCCO)nn2C1c1cccnc1 (stereo not drawn) | 27% | 50µM* | 3% | -5% | 0%
S=c1[nH]nc(-c2ccc(Cl)cc2)n1-c1ccc(Cl)cc1 | 13% | 8.9µM* | -29% | ? | -2%
O=c1c(O[C@@H]2O[C@H](CO)[C@@H](O)[C@H](O)[C@H]2O)c(-c2ccc(O)cc2)oc2cc(O)cc(O)c12 | 20% | . | -15% | . | 0%
Cc1ccc(C)c(N2CCN(C(=O)c3ccc(NC(=O)c4nsc5ccccc45)cc3)CC2)c1 | 26%[57 µM] | 5%[59 µM] | -16% | -3% | .
CCOC(=O)c1nc(C)[nH]c1C(=O)OCC | 7% | ? | 18µM* | 79µM* | .
Cc1ccc(C2=Nc3ccccc3N(CC(=O)Nc3ccccc3C)C(=O)C2)cc1C | -15% | 7%[59 µM] | -26% | -17% | .
Cc1ccc(OCCn2c(=S)[nH]c3ccccc32)c(C(C)C)c1 | -10% | . | -25% | ? | -7%
Nc1[nH]ncc1-c1ccc(F)cc1 | 21% | 1% | -7% | 9% | .
C[C@@H](NC(=O)/C(C#N)=C/c1ccc(O)c(O)c1)c1ccccc1 | ? | 2.8µM* | 40µM* | 35µM* | -27%
CC(=O)c1c(C)oc2c1cc(O)c1ccccc12 | 22% | 11% | -9% | -9% | .
CCOP(=O)(OCC)C(C#N)=C1SCN(c2ccc(Cl)cc2)CS1 | -2% | ? | 79µM* | 8% | -3%
COC(=O)C1=C(O)/C(=C\c2cc(C)n(-c3ccc(F)cc3)c2C)N=C1C | -2% | 35µM* | 40µM* | . | .
CCc1ccccc1Nc1nn2c(=O)c3ccc(C(=O)NC4CCCCC4)cc3nc2s1 | 21% | 4%[59 µM] | -13% | -6% | .
N#CCc1c(C#N)c(N)nc(N2CCN(c3ccc(F)cc3)CC2)c1C#N | 13% | 50µM* | ? | 13% | .
CC(=O)n1cc(N(C(=O)CCl)c2ccccc2)c2ccccc21 | 47% | . | -4% | -38% | 1%
Cc1ccc(S(=O)(=O)c2nc(-c3ccccc3)oc2NCCCN2CCOCC2)cc1 | 37% | ? | ? | -32% | -14%
CC(=O)N1c2ccc(S(=O)(=O)N3CCC(C(=O)NC(C)c4ccccc4)CC3)cc2CC1C (stereo not drawn) | 45% | ? | 3% | 2% | -1%
COc1ccc(NC(=O)Nc2nc3c(s2)CCCC3)cc1 | 13% | 79µM* | -21% | -10% | -14%
O=C(CCCn1c(=S)[nH]c2cc3c(cc2c1=O)OCO3)N1CCN(C2CCCCC2)CC1 | 25% | ? | 79µM* | -27% | 3%
O=[N+]([O-])c1ccccc1CN1CCN(Cc2c[nH]c3ccccc23)CC1 | ? | 32µM* | 10µM* | 50µM* | 1%
C/C=C(/C)C(=O)Nc1cccc(C2=NOC3(C2)C[C@H](C(N)=O)N(C(=O)c2ccc(Cl)cc2)C3)c1 (stereo partly drawn) | 38% | 2%[12.7 µM] | -13% | -6% | .
CCOC(=O)CNC(=O)c1cc2c(=O)oc3ccccc3c2s1 | 26% | 15%[59 µM] | 13% | 11% | .
COC(=O)c1cccc(Cn2nc(C)c([N+](=O)[O-])c2C)c1 | 9% | 5%[59 µM] | 50µM* | -15% | .
O=C(NC(=O)N1CCCC1)c1csnn1 | 4% | 56µM* | -6% | 1% | .
SMILES | HP1b binding inh | G9a block | JMJD2A Tudor | BAZ2B block | L3MBTL1 block
COCCn1c(Cc2ccccc2)nnc1SCC(=O)N1CCCC1=O | 47% | -44%[12.7 µM] | -2% | 6% | -4%
Cc1cccc(-n2c(O)c(C=NCc3ccccn3)c3ccccc3c2=O)c1 | 22% | 24%[59 µM] | -25% | ? | 5%
Cc1ccc(-n2c(C(C)C)nc3oc4ccccc4c(=O)c3c2=O)cc1 | 35% | -6% | -2% | -17% | .
S=c1[nH]nc(-c2cc(-c3ccccc3)n[nH]2)n1/N=C/C(Br)=C/c1ccccc1 | 18% | 22µM* | 56µM* | 10µM* | ?
Clc1ccc(-c2nnc3sc(Cc4cccs4)nn23)cc1 | 26% | 35µM* | -22% | 7% | ?
COc1ccc(/C=C2\SC(=S)N(CCCC(=O)Nc3ccc(C(=O)O)cc3)C2=O)cc1OC | -10% | . | ? | 50µM* | .
Cc1ccc(N(CC(O)CN2CCCCC2)S(=O)(=O)c2ccc(C)cc2)cc1 (stereo not drawn) | -11% | 7% | -18% | 2% | .
COc1ccc(-n2ccc(=O)c(C(=O)Nc3ccc(S(=O)(=O)Nc4nccs4)cc3)n2)cc1 | -11% | ? | 56µM* | ? | .
COc1cccc(C(=O)Nc2sc3c(c2C#N)CCN(C(C)=O)C3)c1 | ? | 5µM* | -30% | . | .
CCCC1C(c2ccco2)NC(c2ccco2)CC1(C)O (stereo not drawn) | ? | 6.3µM* | 3.5µM* | . | 0%
CN1CCN(C(=S)c2cn(CCOc3ccccc3F)c3ccccc23)CC1 | ? | 35µM* | 50µM* | ? | -7%
CCn1c(=O)n(CC)c2cc(N3CCCC3)c(NC(=O)c3cccc(C)c3)cc21 | -6% | 28µM* | ? | 50µM* | .
Cc1nc(SCC(=O)NC(=O)NC2CCCCC2)nc(C)c1C | 38% | 14µM* | -26% | 11% | .
COc1ccc(CCNC(=O)c2ccc3c(c2)CCN3S(=O)(=O)c2ccc(Cl)cc2)cc1 | 29% | -20%[59 µM] | -15% | -3% | .
COc1ccc(N/N=C(\C#N)C(=N)SCc2ccccc2)cc1 | 27% | 28µM* | -30% | ? | .
CC(NC(=O)Nc1ccc(O)cc1)(C(F)(F)F)C(F)(F)F | 4% | 11µM* | -16% | 1% | ?
O=S(=O)(c1ccc(=S)[nH]c1)N1CCCC1 | -3% | . | ? | . | 6%
COc1ccccc1CNC(=O)C(=O)NCC(c1cccnc1)N1CCN(c2ccc(F)cc2)CC1 (stereo not drawn) | 11% | -59%[59 µM] | ? | ? | .
O=C(O)c1cccc(NC2=C(Cl)C(=O)c3ccccc3C2=O)c1 | ? | 7.1µM* | 56µM* | 45µM* | -14%
COc1cc(C(=O)Nc2c(C(=O)Nc3ccccc3F)oc3ccccc23)cc(OC)c1OC | 32% | 14%[59 µM] | -14% | -1% | .
Cc1ccc(Cn2c(=O)n(CCCCC(=O)NCCc3ccc(Cl)cc3)c(=O)c3ccccc32)cc1 | 23% | -3%[59 µM] | -5% | -2% | .
Cc1cc(C)cc(NC(=O)CSc2cc(C)[nH]c(=O)n2)c1 | 36% | 8%[59 µM] | -3% | -4% | .
COc1ccc(N2CCN(c3nc4c(c(=O)n(C)c(=O)n4C)n3Cc3ccccc3)CC2)cc1 | ? | -49%[12.7 µM] | 56µM* | 45µM* | .
